{"source": "PubChem BioAssay (Tox21)", "key": {"[1]": {"assay": "qHTS assay to identify small molecule antagonists of the thyroid receptor (TR) signaling pathway - cell viability counter screen (AID 743064); also: nearly all actives have a fitted effect of over 50% in size; also: potency is read from the fitted curve at half-maximal effect", "in_short": "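CellTiter-Fluor readout, 30 min at 37 °C/5% CO2, following 23.5 h incubation of GH3.TRE-Luc cells with test compound and 1 nM T3 (final).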"}, "[2]": {"assay": "qHTS assay to identify small molecule antagonists of the thyroid receptor (TR) signaling pathway (AID 743065); also: nearly all actives have a fitted effect of over 55% in size; also: potency is read from the fitted curve at half-maximal effect", "in_short": "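GH3.TRE-Luc rat pituitary cells (two TREs driving luciferase) were dosed with compound, then stimulated with 1 nM T3 (final) for 23.5 h at 37 C. ONE-Glo luminescence was the read-out, with CellTiter-Fluor fluorescence as the cytotoxicity counter-screen.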"}, "[3]": {"tested_on": "thyroid hormone receptor (rat, GH3 cells)", "assay": "qHTS assay to identify small molecule agonists of the thyroid receptor (TR) signaling pathway (AID 743066; calls by dose curve; also: potency is read from the fitted curve at half-maximal effect)"}, "[4]": {"molecular_target": "Estrogen receptor (Homo sapiens) (UniProt P03372)", "sequence (P03372 whole entry, looked up)": "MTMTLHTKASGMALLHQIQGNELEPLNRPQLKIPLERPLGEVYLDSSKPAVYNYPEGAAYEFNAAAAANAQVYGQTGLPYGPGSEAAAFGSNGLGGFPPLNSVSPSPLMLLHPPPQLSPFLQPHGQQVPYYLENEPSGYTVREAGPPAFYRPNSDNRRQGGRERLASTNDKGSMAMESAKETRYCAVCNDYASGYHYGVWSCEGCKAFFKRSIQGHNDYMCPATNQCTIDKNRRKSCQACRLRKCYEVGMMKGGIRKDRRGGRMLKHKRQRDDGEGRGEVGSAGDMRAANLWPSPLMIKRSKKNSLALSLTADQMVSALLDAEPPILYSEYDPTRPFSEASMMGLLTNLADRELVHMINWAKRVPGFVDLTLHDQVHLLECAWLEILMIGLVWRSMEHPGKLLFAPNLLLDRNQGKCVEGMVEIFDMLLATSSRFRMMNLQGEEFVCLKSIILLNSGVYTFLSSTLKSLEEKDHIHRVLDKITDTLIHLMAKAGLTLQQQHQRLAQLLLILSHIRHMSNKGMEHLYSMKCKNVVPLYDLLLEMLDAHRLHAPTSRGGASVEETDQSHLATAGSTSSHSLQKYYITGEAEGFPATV", "assay": "qHTS assay to identify small molecule antagonists of the estrogen receptor alpha (ER-alpha) signaling pathway (AID 743069; active = well fitted curve in the direction sought with a large enough effect in the signal ratio in the repeat runs, not every such curve was filed as active; the % refers to the signal ratio; also: potency is read from the fitted curve at half-maximal effect)", "in_short": "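Reporter cells (ER-alpha-bla, HEK293 background) are conditioned overnight in stripped-serum medium (2% charcoal-stripped FBS). Compound and 17beta-estradiol exposure runs 18 hr at 37C, 5% CO2.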"}, "[5]": {"assay": "qHTS assay to identify small molecule antagonists of the estrogen receptor alpha (ER-alpha) signaling pathway - cell viability counter screen (AID 743074; calls by dose curve; also: nearly all actives have a fitted effect of over 45% in size)"}, "[6]": {"molecular_target": "Estrogen receptor (Homo sapiens) (UniProt P03372)", "assay": "qHTS assay to identify small molecule agonists of the estrogen receptor alpha (ER-alpha) signaling pathway (AID 743075; calls by dose curve;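 also: HEK293 GripTite cells with ER-alpha and UAS-driven beta-lactamase reporter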)"}, "[7]": {"molecular_target": "Estrogen receptor (Homo sapiens) (UniProt P03372)", "assay": "qHTS assay to identify small molecule agonists of the estrogen receptor alpha (ER-alpha) signaling pathway using the BG1 cell line (AID 743079); also: nearly all actives have a fitted effect of over 20% in size"}, "[8]": {"assay": "qHTS assay to identify small molecule antagonists of the estrogen receptor alpha (ER-alpha) signaling pathway using the BG1 cell line (AID 743080; calls by dose curve; also: nearly all actives have a fitted effect of over 25% in size)", "conditions": "BG1Luc4E2 ERE-luciferase antagonist mode, luminescence; activity change, negative = inhibition: at 70.3 µM (top of the series) unless noted", "in_short": "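Quantitative HTS on the Tox21 10K library: BG1 cells with endogenous ER-alpha and ERE-luciferase reporter, 17beta-estradiol stimulation, 21.5 h compound exposure, luminescence endpoint with parallel fluorescence cytotoxicity counter-read.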"}, "[9]": {"assay": "qHTS assay to identify small molecule antagonists of the estrogen receptor alpha (ER-alpha) signaling pathway using the BG1 cell line - cell viability counter screen (AID 743081);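 also: compound given together with 17beta-estradiol as the ER stimulus; nearly all actives have a fitted effect of over 45% in size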"}, "[10]": {"molecular_target": "Aromatase (Homo sapiens) (UniProt P11511)", "sequence (P11511 whole entry, looked up)": "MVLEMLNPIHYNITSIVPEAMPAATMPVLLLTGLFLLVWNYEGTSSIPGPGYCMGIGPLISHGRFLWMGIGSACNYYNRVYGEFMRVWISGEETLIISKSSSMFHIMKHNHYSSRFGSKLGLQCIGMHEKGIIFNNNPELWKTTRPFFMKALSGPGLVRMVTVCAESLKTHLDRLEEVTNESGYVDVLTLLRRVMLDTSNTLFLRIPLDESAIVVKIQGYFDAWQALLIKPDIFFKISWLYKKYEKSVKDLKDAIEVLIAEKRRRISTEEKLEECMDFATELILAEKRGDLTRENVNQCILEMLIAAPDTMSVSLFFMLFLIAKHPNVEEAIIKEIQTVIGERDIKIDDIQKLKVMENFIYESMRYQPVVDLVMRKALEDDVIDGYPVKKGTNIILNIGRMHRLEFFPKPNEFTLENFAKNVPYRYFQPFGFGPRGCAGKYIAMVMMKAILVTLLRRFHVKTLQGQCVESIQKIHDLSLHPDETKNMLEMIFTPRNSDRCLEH", "assay": "qHTS assay to identify aromatase inhibitors (AID 743083); also: nearly all actives have a fitted effect of over 55% in size; also: potency is read from the fitted curve at half-maximal effect"}}, "note": "“And” between values parts separate entries of the source, which are not always exact repeats. Equal values may be shown once. Records with an inconclusive call do not appear. Entries that show only a call come without a potency. Some compounds were tested as several samples or in several runs, with calls that do not always agree. The source made the active and inactive calls. Unless noted, calls follow the shape of the dose curve; as a rule, active = well fitted curve in the direction sought with a large enough effect in the repeat runs; inconclusive = weak or mixed curves; inactive = no such curve, though single readings can be large; an effect the other way counts as inactive or inconclusive.", "data": [{"compound": "COP(=O)(OC)OC=C(Cl)Cl", "values": [{"measurement": "Potency", "setting": "[1]", "value": "inactive"}, {"measurement": "Potency", "setting": "[2]", "value": "inactive"}, {"measurement": "Potency", "setting": "[3]", "value": "inactive"}, {"measurement": "Potency", "setting": "[4]", "value": "10.7 µM [inhibitor] (active) and inactive"}, {"measurement": "Potency", "setting": "[5]", "value": "inactive"}, {"measurement": "Potency", "setting": "[6]", "value": "inactive"}, {"measurement": "Potency", "setting": "[7]", "value": "inactive"}, {"measurement": "Potency", "setting": "[8]", "value": "inactive"}, {"measurement": "Potency", "setting": "[9]", "value": "inactive"}, {"measurement": "Potency", "setting": "[10]", "value": "inactive"}]}, {"compound": "CC[N+](CC)(CC)CC", "values": [{"measurement": "Potency", "setting": "[1]", "value": "inactive"}, {"measurement": "Potency", "setting": "[2]", "value": "inactive"}, {"measurement": "Potency", "setting": "[3]", "value": "inactive"}, {"measurement": "Potency", "setting": "[5]", "value": "inactive"}, {"measurement": "Potency", "setting": "[9]", "value": "inactive"}, {"measurement": "Potency", "setting": "[10]", "value": "inactive"}]}, {"compound": "O=C(O)C(Cl)Cl", "values": [{"measurement": "Potency", "setting": "[1]", "value": "inactive"}, {"measurement": "Potency", "setting": "[2]", "value": "inactive"}, {"measurement": "Potency", "setting": "[3]", "value": "inactive and 61.1 µM (active)"}, {"measurement": "Potency", "setting": "[4]", "value": "inactive"}, {"measurement": "Potency", "setting": "[5]", "value": "inactive"}, {"measurement": "Potency", "setting": "[6]", "value": "inactive"}, {"measurement": "Potency", "setting": "[7]", "value": "inactive"}, {"measurement": "Potency", "setting": "[8]", "value": "inactive"}, {"measurement": "Potency", "setting": "[9]", "value": "inactive"}, {"measurement": "Potency", "setting": "[10]", "value": "inactive"}]}, {"compound": "CCOP(=S)(OCC)Oc1ccc2c(C)c(Cl)c(=O)oc2c1", "values": [{"measurement": "Potency", "setting": "[1]", "value": "inactive"}, {"measurement": "Potency", "setting": "[2]", "value": "inactive"}, {"measurement": "Potency", "setting": "[3]", "value": "inactive"}, {"measurement": "Potency", "setting": "[5]", "value": "inactive"}, {"measurement": "Potency", "setting": "[9]", "value": "inactive"}, {"measurement": "Potency", "setting": "[10]", "value": "inactive"}]}, {"compound": "OCCOc1ccccc1", "values": [{"measurement": "Potency", "setting": "[1]", "value": "inactive"}, {"measurement": "Potency", "setting": "[2]", "value": "inactive"}, {"measurement": "Potency", "setting": "[3]", "value": "inactive"}, {"measurement": "Potency", "setting": "[4]", "value": "inactive"}, {"measurement": "Potency", "setting": "[5]", "value": "inactive"}, {"measurement": "Potency", "setting": "[6]", "value": "inactive"}, {"measurement": "Potency", "setting": "[7]", "value": "inactive"}, {"measurement": "Potency", "setting": "[8]", "value": "inactive"}, {"measurement": "Potency", "setting": "[9]", "value": "inactive"}, {"measurement": "Potency", "setting": "[10]", "value": "inactive"}]}, {"compound": "O=[N+]([O-])c1ccccc1O", "values": [{"measurement": "Potency", "setting": "[1]", "value": "inactive"}, {"measurement": "Potency", "setting": "[2]", "value": "inactive"}, {"measurement": "Potency", "setting": "[3]", "value": "inactive"}, {"measurement": "Potency", "setting": "[5]", "value": "inactive"}, {"measurement": "Potency", "setting": "[9]", "value": "inactive"}, {"measurement": "Potency", "setting": "[10]", "value": "inactive"}]}, {"compound": "CC(Cl)(Cl)C(=O)O", "values": [{"measurement": "Potency", "setting": "[1]", "value": "inactive"}, {"measurement": "Potency", "setting": "[2]", "value": "inactive"}, {"measurement": "Potency", "setting": "[3]", "value": "inactive"}, {"measurement": "Potency", "setting": "[4]", "value": "inactive"}, {"measurement": "Potency", "setting": "[5]", "value": "inactive"}, {"measurement": "Potency", "setting": "[6]", "value": "inactive"}, {"measurement": "Potency", "setting": "[7]", "value": "inactive"}, {"measurement": "Potency", "setting": "[8]", "value": "inactive"}, {"measurement": "Potency", "setting": "[9]", "value": "inactive"}, {"measurement": "Potency", "setting": "[10]", "value": "inactive"}]}, {"compound": "C1CCC(NC2CCCCC2)CC1", "values": [{"measurement": "Potency", "setting": "[1]", "value": "inactive"}, {"measurement": "Potency", "setting": "[2]", "value": "inactive"}, {"measurement": "Potency", "setting": "[3]", "value": "inactive"}, {"measurement": "Potency", "setting": "[4]", "value": "inactive"}, {"measurement": "Potency", "setting": "[5]", "value": "inactive"}, {"measurement": "Potency", "setting": "[6]", "value": "inactive"}, {"measurement": "Potency", "setting": "[7]", "value": "inactive"}, {"measurement": "Potency", "setting": "[8]", "value": "inactive"}, {"measurement": "Potency", "setting": "[9]", "value": "inactive"}, {"measurement": "Potency", "setting": "[10]", "value": "inactive"}]}, {"compound": "CCCC[n+]1ccccc1", "values": [{"measurement": "Potency", "setting": "[1]", "value": "inactive"}, {"measurement": "Potency", "setting": "[2]", "value": "inactive"}, {"measurement": "Potency", "setting": "[3]", "value": "inactive"}, {"measurement": "Potency", "setting": "[5]", "value": "inactive"}, {"measurement": "Potency", "setting": "[9]", "value": "inactive"}, {"measurement": "Potency", "setting": "[10]", "value": "inactive"}]}, {"compound": "C=CCOC(Cn1ccnc1)c1ccc(Cl)cc1Cl", "note": "(stereo unspecified)", "values": [{"measurement": "Potency", "setting": "[1]", "value": "54.6 µM (active)"}, {"measurement": "Potency", "setting": "[2]", "value": "23.7 µM (active) and 61.3 µM (active) and 30.6 µM (active)"}, {"measurement": "Potency", "setting": "[3]", "value": "inactive"}, {"measurement": "Potency", "setting": "[5]", "value": "inactive"}, {"measurement": "Potency", "setting": "[9]", "value": "inactive"}, {"measurement": "Potency", "setting": "[10]", "value": "944 nM (active) and 387 nM (active) and 433 nM (active)"}]}, {"compound": "Cc1cc(Cl)ccc1OCC(=O)O", "values": [{"measurement": "Potency", "setting": "[1]", "value": "inactive"}, {"measurement": "Potency", "setting": "[2]", "value": "inactive"}, {"measurement": "Potency", "setting": "[3]", "value": "inactive"}, {"measurement": "Potency", "setting": "[4]", "value": "inactive"}, {"measurement": "Potency", "setting": "[5]", "value": "inactive"}, {"measurement": "Potency", "setting": "[6]", "value": "inactive"}, {"measurement": "Potency", "setting": "[7]", "value": "inactive"}, {"measurement": "Potency", "setting": "[8]", "value": "inactive"}, {"measurement": "Potency", "setting": "[9]", "value": "inactive"}, {"measurement": "Potency", "setting": "[10]", "value": "inactive"}]}, {"compound": "CCCCCCCCCCCCn1cc[n+](C)c1", "values": [{"measurement": "Potency", "setting": "[1]", "value": "4.4 µM (active) [middle of 6 runs]"}]}, {"compound": "O=C(O)c1nc(Cl)ccc1Cl", "values": [{"measurement": "Potency", "setting": "[1]", "value": "inactive"}, {"measurement": "Potency", "setting": "[2]", "value": "inactive"}, {"measurement": "Potency", "setting": "[3]", "value": "inactive"}, {"measurement": "Potency", "setting": "[4]", "value": "inactive"}, {"measurement": "Potency", "setting": "[5]", "value": "inactive"}, {"measurement": "Potency", "setting": "[6]", "value": "inactive"}, {"measurement": "Potency", "setting": "[7]", "value": "inactive"}, {"measurement": "Potency", "setting": "[8]", "value": "inactive"}, {"measurement": "Potency", "setting": "[9]", "value": "inactive"}, {"measurement": "Potency", "setting": "[10]", "value": "inactive"}]}]}
